A selection: hits, their analogues and other compounds. The true share with any hit is near 4.3%.
FAS TE block: FAS thioesterase domain inhibitors, primary screen, biochemical, fluorescence intensity, uHTS; Fatty acid synthase (Homo sapiens), P49327; recombinant FAS-TE, OMFH fluorogenic substrate, fluorescence endpoint; inhibition, % at 15 µM; actives 0.67% (n = 360,000); AID 602261, 2012;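 active = compounds whose normalised, plate-corrected inhibition of enzyme fluorescence in the single-dose primary screen is 50% or more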
ADAM17 inh: ADAM17 inhibitors, primary screen, biochemical, QFRET | recombinant ADAM17, EDANS/DABCYL FRET peptide cleavage | actives 0.83% (n = 370,000) | AID 720648, 2013 | Disintegrin and metalloproteinase domain-containing protein 17 (Homo sapiens), P78536 | inhibition, % at 6.95 µM;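 active = inhibition above the mean of compounds lying between control limits plus 3 SD, set per campaign, cut at about 8.5% in these data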
NR3A LBD binder: binders of NR3A ligand-binding domain, primary screen, biophysical, differential scanning fluorimetry, uHTS | Glutamate receptor ionotropic, NMDA 3A (GRIN3A) ligand-binding domain | actives 2.5% (n = 340,000) | NR3A LBD differential scanning fluorimetry, Tm shift; 0% = protein alone, 100% = glycine-bound protein | Tm shift relative to glycine control, % at 25 µM;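 active = melting temperature shift of at least 10% of the positive control shift, at one fixed dose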
ADAM10 inh: human ADAM10 inhibitors, primary screen, biochemical, QFRET, HTS | Disintegrin and metalloproteinase domain-containing protein 10 (Homo sapiens), O14672 | inhibition, % at 7 µM | actives 0.62% (n = 370,000) | AID 720582, 2013 | recombinant ADAM10, EDANS/DABCYL FRET peptide cleavage, 3 h;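 active = inhibition above a per-campaign cutoff equal to the mean of compounds falling between control-based bounds plus 3 SD, cut at about 20% in these data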
HGIII-sPLA2 inh: human group III sPLA2 inhibitors, primary screen, biochemical, QFRET, BODIPY PC-A2 liposome substrate; Group 3 secretory phospholipase A2 (Homo sapiens), Q9NZ20; QFRET BODIPY PC-A2 liposome hydrolysis, fluorescence; inhibition, % at 12.2 µM; actives 0.56% (n = 370,000);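 active = inhibition above mean plus 3 SD of compounds lying within the high and low control bounds, cut at about 19% in these data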
Target sequence (Q9NZ20 whole entry, looked up): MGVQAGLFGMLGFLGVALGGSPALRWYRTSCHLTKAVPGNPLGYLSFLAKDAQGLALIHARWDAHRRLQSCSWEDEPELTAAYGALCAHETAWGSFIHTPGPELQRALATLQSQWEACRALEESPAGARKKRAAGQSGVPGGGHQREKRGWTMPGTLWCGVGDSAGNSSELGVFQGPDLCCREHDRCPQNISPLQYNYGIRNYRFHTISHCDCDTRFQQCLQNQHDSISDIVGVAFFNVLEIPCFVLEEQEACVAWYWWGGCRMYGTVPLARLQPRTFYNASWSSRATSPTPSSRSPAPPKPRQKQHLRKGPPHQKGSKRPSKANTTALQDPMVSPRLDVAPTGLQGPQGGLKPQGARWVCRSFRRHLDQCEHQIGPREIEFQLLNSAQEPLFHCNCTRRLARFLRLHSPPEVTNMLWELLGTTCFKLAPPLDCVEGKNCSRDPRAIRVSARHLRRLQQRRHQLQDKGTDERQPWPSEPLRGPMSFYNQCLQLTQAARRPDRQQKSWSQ
sPLA2 confirm: human group III sPLA2 inhibitors, confirmation, biochemical, QFRET, triplicate; shares compounds with HGIII-sPLA2 inh; recombinant hGIII-sPLA2, BODIPY PC-A2 QFRET fluorescence; inhibition, % at 12.2 µM; actives 34% (n = 2,000); AID 743280, 2014;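 active = mean inhibition across triplicates above the hit cutoff set in the earlier primary screen, cut at about 19% in these data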
BODIPY interf: 535nm fluorescence optical interference, confirmation, artefact control for HGIII-sPLA2 inhibitor project, biochemical, QFRET. shares compounds with HGIII-sPLA2 inh. BODIPY FL product fluorescence interference. inhibition, % at 12.2 µM. actives 8.5% (n = 2,000). AID 743282, 2014;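 active = average inhibition above the solvent-only control mean plus 3 SD, cut at about 6% in these data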
535nm interf DR: 535nm fluorescence optical interference, dose response, artefact control for HGIII-sPLA2 inhibitor project, biochemical, QFRET; shares compounds with HGIII-sPLA2 inh; BODIPY FL product fluorescence interference, cell-free; IC50, µM; 240 tested, under 10 active;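 active = IC50 at or below 10 µM; inactive = IC50 above 10 µM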
A number is an active result; - = inactive; . = no result shown.

SMILES	FAS TE block	ADAM17 inh	NR3A LBD binder	ADAM10 inh	HGIII-sPLA2 inh	sPLA2 confirm	BODIPY interf	others
C=CCN(CC#CC1=CCCCC1)CC1CC1	.	-	.	-	-	.	.
CN1C(=O)c2cc(NC(=O)Nc3ccc(F)c(F)c3)ccc2OC[C@H]2O[C@@H](CC(=O)O)CC[C@H]21	.	-	.	-	-	.	.
COc1ccc(C)cc1NCc1ccc([N+](=O)[O-])cc1	-	-	-	-	19	-	-
Cn1c(=O)c2c(ncn2CC(=O)OCC(=O)NC(c2ccccc2)c2ccccc2)n(C)c1=O	-	-	-	-	21.1	-	-
CCOc1ccc(-n2c(SCC(=O)Nc3ccccc3-c3ccccc3)nnc2-c2ccncc2)cc1	.	-	.	-	-	.	.
Nc1[nH]c(C(=O)c2ccc(Br)cc2)c(-c2c(F)cccc2F)c1C(=O)NCCc1c[nH]c2ccccc12	.	-	.	-	-	.	.
O=C(NNC(=S)NC(=O)c1ccc(Br)cc1)c1cccc([N+](=O)[O-])c1	-	-	-	-	-	.	.
COc1ccc2ccccc2c1/C=N/NC(=O)c1cccc(Br)c1	-	-	-	-	-	.	.
COc1ccc(NS(=O)(=O)c2cc(N)ccc2N2CCCC2)cc1	-	-	-	-	21	-	-
O=C(N/N=C/c1cccnc1)c1ccccc1[N+](=O)[O-]	-	-	-	-	19	-	-
CCCN(CC1CC1)C(=O)CSc1nnc(-c2ccncc2)n1-c1ccc(OC)cc1	.	-	.	-	-	.	.
CC(C)C(N)c1csc(Nc2ccc(C(F)(F)F)cn2)n1 (configuration not stated)	-	-	.	-	22.6	-	-
CC1CN(C(=S)NC(=O)c2ccco2)CC(C)O1 (configuration not stated)	-	-	-	-	22.4	-	-
Oc1ccccc1/C=N/NC(=S)NC1CC2C=CC1C2 (configuration not stated)	-	-	-	-	27.0	21.4	6.2
O=C(CCl)NNC(=O)c1c(O)c2ccccc2[nH]c1=O	-	-	-	-	23	-	-
Cc1cc(C(=O)Nc2cccc3ccccc23)c(C)o1	-	-	-	-	-	.	.
Cc1ccc(C2CC(c3ccc(Cl)cc3)=NNC2=O)cc1 (configuration not stated)	-	-	-	-	-	.	.
COCCCNC(=O)C[C@H]1C[C@@]2(C(=O)OC)C(=C[C@H](C(C)C)O[C@@H]2C2CC2)N(CCc2ccc(OC)c(OC)c2)C1=O	.	-	.	-	-	.	.
O=c1[nH]nc(-c2ccc(NCCO)c([N+](=O)[O-])c2)c2ccccc12	-	-	-	-	-	.	.
CCCCNc1c(-c2ccc(SC(C)CC)cc2)nc2ccc(Cl)cn12 (configuration not stated)	-	-	.	-	22.6	-	-
CCN(CC)c1ccc(-c2n[nH]c(=S)n2-c2ccccc2)cc1	-	-	-	-	19.5	44.2	-	535nm interf DR=-
CCOc1ccc(CCNC(=O)c2cc(-c3ccccc3)c(N3CCOCC3)s2)cc1OC	.	-	.	-	-	.	.
O=C(CSc1nc2ccccc2c(=O)n1-c1ccc(SC(F)F)cc1)Nc1ccc(N2CCOCC2)cc1	-	-	-	-	21	-	-
Cc1cccc(C)c1NC(=O)C(c1ccc(-c2ccccc2)cc1)n1c(=O)c(-c2ccco2)nc2ccccc21 (configuration not stated)	.	-	.	-	20.3	-	-
